Laboratory results reported in PubChem BioAssay (NCI).
About 83,000 compounds went through this panel and 20% of them were active in at least one assay; those are over-represented in the sample as a whole.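 Each cell line was grown in a 96-well plate and treated with one concentration of compound for 48 hours. Values below 10 were considered active.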 The source made the active and inactive calls.

Experiments:
Assay in all cases: NCI-60 one-dose screen, 48 h (100 = growth as untreated, 0 = no growth, -100 = all killed)
Settings in all cases: 10 µM unless noted
SR leukemia = system: SR leukemia
RPMI-8226 leukemia = system: RPMI-8226 leukemia
OVCAR-8 ovarian = system: OVCAR-8 ovarian
OVCAR-5 ovarian = system: OVCAR-5 ovarian
OVCAR-4 ovarian = system: OVCAR-4 ovarian
SK-OV-3 ovarian = system: SK-OV-3 ovarian
IGROV1 ovarian = system: IGROV1 ovarian
OVCAR-3 ovarian = system: OVCAR-3 ovarian
HS 578T breast = system: HS 578T breast
NCI/ADR-RES ovarian = system: NCI/ADR-RES ovarian
T-47D breast = system: T-47D breast
BT-549 breast = system: BT-549 breast
MDA-MB-435 melanoma = system: MDA-MB-435 melanoma
SW-620 colon = system: SW-620 colon
HCT-116 colon = system: HCT-116 colon
HCC-2998 colon = system: HCC-2998 colon
KM12 colon = system: KM12 colon
MCF7 breast = system: MCF7 breast

Measured: growth

CC(=O)C1=C(O)C=C2Oc3c(C(=O)/C=C/c4ccccc4)c(O)c(C)c(O)c3[C@]2(C)C1=O
inactive: SR leukemia 30.3% | RPMI-8226 leukemia 34.9% | OVCAR-8 ovarian 14% | OVCAR-5 ovarian 78.7% | OVCAR-4 ovarian 55.4% | SK-OV-3 ovarian 40.9% | IGROV1 ovarian 37.1% | OVCAR-3 ovarian 27.5% | HS 578T breast 50% | NCI/ADR-RES ovarian 16.9% | T-47D breast 47.1% | BT-549 breast 49.6% | MDA-MB-435 melanoma 46.3% | SW-620 colon 49.9% | HCT-116 colon 30.9% | HCC-2998 colon 32.6% | KM12 colon 33.6%

COc1cc2c(cc1O)CCc1cc(O)cc(OC)c1-2
inactive: SR leukemia 77.4% | RPMI-8226 leukemia 75.5% | OVCAR-8 ovarian 88.1% | OVCAR-5 ovarian 109% | OVCAR-4 ovarian 94.9% | SK-OV-3 ovarian 96.9% | IGROV1 ovarian 105% | OVCAR-3 ovarian 95.6% | HS 578T breast 83.3% | NCI/ADR-RES ovarian 99% | T-47D breast 98% | BT-549 breast 79.9% | MDA-MB-435 melanoma 96.2% | SW-620 colon 109% | MCF7 breast 97.8% | HCT-116 colon 93.7% | KM12 colon 97.4%

NS(=O)(=O)c1ccc(Nc2nc3n[nH]c(Nc4ccccc4)c3c(=O)[nH]2)cc1
inactive: SR leukemia 94.1% | RPMI-8226 leukemia 107% | OVCAR-8 ovarian 100% | OVCAR-5 ovarian 111% | OVCAR-4 ovarian 105% | SK-OV-3 ovarian 84.4% | IGROV1 ovarian 102% | OVCAR-3 ovarian 106% | HS 578T breast 103% | NCI/ADR-RES ovarian 99.7% | T-47D breast 87.3% | BT-549 breast 99.1% | MDA-MB-435 melanoma 103% | SW-620 colon 104% | MCF7 breast 98.5% | HCT-116 colon 112% | KM12 colon 100%

Cn1c2ccccc2c2c3[nH]c(=O)[nH]c(=O)c3c3c4ccccc4n(C)c3c21
inactive: SR leukemia 13.7% | RPMI-8226 leukemia 33.1% | OVCAR-8 ovarian 31.3% | OVCAR-5 ovarian 23.8% | SK-OV-3 ovarian 48.6% | IGROV1 ovarian 22.5% | NCI/ADR-RES ovarian 32.2% | T-47D breast 42.5% | BT-549 breast 39.7% | MDA-MB-435 melanoma 36.5% | SW-620 colon 33.1% | MCF7 breast 32.9% | HCT-116 colon 17.6% | KM12 colon 24.2%
active: OVCAR-4 ovarian -10.1% | OVCAR-3 ovarian 4.89% | HS 578T breast -7.29%

O=C(Nc1ccc(F)cc1)Nc1ccc(CCO)cc1
inactive: SR leukemia 103% | RPMI-8226 leukemia 108% | OVCAR-8 ovarian 104% | OVCAR-5 ovarian 114% | OVCAR-4 ovarian 97.6% | SK-OV-3 ovarian 113% | IGROV1 ovarian 99.9% | OVCAR-3 ovarian 117% | HS 578T breast 106% | NCI/ADR-RES ovarian 108% | T-47D breast 104% | BT-549 breast 108% | MDA-MB-435 melanoma 97.4% | SW-620 colon 108% | MCF7 breast 109% | HCT-116 colon 94.7% | KM12 colon 108%

O=C1Nc2ccccc2/C1=C/C(=N/c1nnc(-c2ccc(Cl)cc2)s1)c1ccccc1
active: SR leukemia -27.6% | RPMI-8226 leukemia -14.4% | OVCAR-3 ovarian -70.1% | SW-620 colon -52.6% | HCT-116 colon -58.5%
inactive: OVCAR-8 ovarian 10.4% | OVCAR-5 ovarian 72.6% | OVCAR-4 ovarian 57.3% | SK-OV-3 ovarian 75.9% | IGROV1 ovarian 21% | HS 578T breast 80.1% | NCI/ADR-RES ovarian 41% | T-47D breast 65.9% | BT-549 breast 31.9% | MDA-MB-435 melanoma 41.7% | MCF7 breast 28.5% | KM12 colon 66.4%

COc1cc2nc3cc([N+](=O)[O-])ccc3c(NCCCNCC(C)(C)O)c2cc1OC
active: SR leukemia 5.93% | RPMI-8226 leukemia -9.27% | OVCAR-8 ovarian -45% | OVCAR-5 ovarian -3.65% | OVCAR-4 ovarian -37.2% | SK-OV-3 ovarian -46% | IGROV1 ovarian -18% | OVCAR-3 ovarian -60.3% | HS 578T breast -18.6% | T-47D breast -40.6% | BT-549 breast -71.3% | MDA-MB-435 melanoma -85.8% | SW-620 colon -11.8% | HCT-116 colon -46% | HCC-2998 colon -70.2% | KM12 colon -47.2%
inactive: NCI/ADR-RES ovarian 87.6%

O=C(O)c1ccccc1Nc1cccc(S(F)(F)(F)(F)F)c1
inactive: SR leukemia 99.1% | RPMI-8226 leukemia 100% | OVCAR-8 ovarian 98.9% | OVCAR-5 ovarian 115% | OVCAR-4 ovarian 102% | SK-OV-3 ovarian 87.4% | IGROV1 ovarian 99.8% | OVCAR-3 ovarian 95% | HS 578T breast 99.2% | NCI/ADR-RES ovarian 106% | T-47D breast 85.8% | BT-549 breast 106% | MDA-MB-435 melanoma 101% | SW-620 colon 94% | HCT-116 colon 98.3% | HCC-2998 colon 108% | KM12 colon 100%

CC/C(Cc1ccccc1)=C(\c1ccc(OCCN2CCCC2)cc1)c1ccc(OC(C)=O)cc1
inactive: SR leukemia 14.3% | RPMI-8226 leukemia 60.2% | OVCAR-8 ovarian 97.8% | OVCAR-5 ovarian 92.6% | OVCAR-4 ovarian 79% | SK-OV-3 ovarian 107% | IGROV1 ovarian 78% | OVCAR-3 ovarian 89.6% | HS 578T breast 85.5% | NCI/ADR-RES ovarian 75.5% | T-47D breast 51.4% | BT-549 breast 93.8% | MDA-MB-435 melanoma 69.7% | SW-620 colon 89.9% | HCT-116 colon 78.7% | HCC-2998 colon 56.3% | KM12 colon 70.7%

O=C(/C=C/c1ccc(Cl)cc1)/C=C/c1cc2ccccc2[nH]c1=O
active: SR leukemia 1.79% | RPMI-8226 leukemia -22.2% | OVCAR-8 ovarian -11.5% | MDA-MB-435 melanoma -1.71% | SW-620 colon 8.48% | MCF7 breast 5.22% | HCT-116 colon -55.7%
inactive: OVCAR-5 ovarian 128% | OVCAR-4 ovarian 84.1% | SK-OV-3 ovarian 99.9% | IGROV1 ovarian 78.8% | OVCAR-3 ovarian 15.9% | HS 578T breast 91.2% | NCI/ADR-RES ovarian 86% | T-47D breast 48.7% | BT-549 breast 44.6% | KM12 colon 28.3%

O=C(N/N=C/c1ccc(O)cc1O)c1cccnc1
active: SR leukemia -6.2% | OVCAR-8 ovarian -8.42% | MCF7 breast 7.27%
inactive: RPMI-8226 leukemia 44.6% | OVCAR-5 ovarian 77.6% | OVCAR-4 ovarian 32.6% | SK-OV-3 ovarian 46.8% | IGROV1 ovarian 44.3% | OVCAR-3 ovarian 19.8% | HS 578T breast 71.6% | NCI/ADR-RES ovarian 19.1% | T-47D breast 26.9% | BT-549 breast 59.5% | MDA-MB-435 melanoma 63.8% | SW-620 colon 44.6% | HCT-116 colon 29.8% | KM12 colon 58.3%

COc1ccc2nc3cc(Cl)ccc3c(N3CCN(c4nccc(Nc5ccccc5)n4)CC3)c2c1
inactive: SR leukemia 26.9% | RPMI-8226 leukemia 45.2% | OVCAR-8 ovarian 67.8% | OVCAR-5 ovarian 99.5% | OVCAR-4 ovarian 50.8% | SK-OV-3 ovarian 96.2% | IGROV1 ovarian 78.8% | OVCAR-3 ovarian 50.7% | HS 578T breast 88.1% | NCI/ADR-RES ovarian 69.9% | T-47D breast 23.3% | MDA-MB-435 melanoma 62% | SW-620 colon 59.7% | MCF7 breast 24.3% | HCT-116 colon 16.3% | HCC-2998 colon 87.6% | KM12 colon 63.1%

COc1ccc(S(=O)(=O)NCCCNc2nccc(-c3c(-c4cccc(N)c4)nc4sccn34)n2)cc1
inactive: SR leukemia 86.4% | RPMI-8226 leukemia 84% | OVCAR-8 ovarian 93.5% | OVCAR-5 ovarian 134% | OVCAR-4 ovarian 97.1% | SK-OV-3 ovarian 112% | IGROV1 ovarian 87.1% | OVCAR-3 ovarian 94.5% | HS 578T breast 93.9% | NCI/ADR-RES ovarian 94.7% | T-47D breast 63% | MDA-MB-435 melanoma 70.2% | SW-620 colon 138% | MCF7 breast 69.3% | HCT-116 colon 99.2% | HCC-2998 colon 144% | KM12 colon 39.4%

c1ccc(-c2nc(N3CCOCC3)c3c4c(sc3n2)CCCCC4)nc1
active: T-47D breast 8.3%
inactive: SR leukemia 59.6% | RPMI-8226 leukemia 35.5% | OVCAR-8 ovarian 81.2% | OVCAR-5 ovarian 58.3% | OVCAR-4 ovarian 51% | SK-OV-3 ovarian 32.9% | IGROV1 ovarian 24% | OVCAR-3 ovarian 74.2% | HS 578T breast 65% | NCI/ADR-RES ovarian 27.3% | MDA-MB-435 melanoma 71% | SW-620 colon 88.6% | MCF7 breast 23.7% | HCT-116 colon 74.3% | HCC-2998 colon 83% | KM12 colon 64.7%

CCCCCCCCCCCCCC(=O)C(C)N (stereo unspecified)
active: SR leukemia -2.57% | T-47D breast -30.2%
inactive: RPMI-8226 leukemia 31.9% | OVCAR-8 ovarian 89.9% | OVCAR-5 ovarian 68.7% | OVCAR-4 ovarian 14.3% | SK-OV-3 ovarian 72.5% | IGROV1 ovarian 53.2% | OVCAR-3 ovarian 73.6% | HS 578T breast 70.6% | NCI/ADR-RES ovarian 75.8% | MDA-MB-435 melanoma 78.5% | SW-620 colon 80.4% | MCF7 breast 34% | HCT-116 colon 59.2% | HCC-2998 colon 55.1% | KM12 colon 22.1%

O=[N+]([O-])c1cccc(-c2nc3sccn3c2-c2ccnc(NCCCNS(=O)(=O)c3ccc(Br)cc3)n2)c1
active: RPMI-8226 leukemia 9.86% | T-47D breast 1.8%
inactive: SR leukemia 51.8% | OVCAR-8 ovarian 28.2% | OVCAR-5 ovarian 114% | OVCAR-4 ovarian 32.7% | SK-OV-3 ovarian 92.5% | IGROV1 ovarian 41.6% | OVCAR-3 ovarian 51.2% | HS 578T breast 87.7% | NCI/ADR-RES ovarian 23.1% | MDA-MB-435 melanoma 46.6% | SW-620 colon 98.1% | MCF7 breast 34% | HCT-116 colon 56.9% | HCC-2998 colon 102% | KM12 colon 40.5%

C/C=C/C(N)=O
inactive: SR leukemia 92% | RPMI-8226 leukemia 109% | OVCAR-8 ovarian 106% | OVCAR-5 ovarian 100% | OVCAR-4 ovarian 107% | SK-OV-3 ovarian 110% | IGROV1 ovarian 106% | OVCAR-3 ovarian 99% | HS 578T breast 99.9% | NCI/ADR-RES ovarian 106% | T-47D breast 115% | MDA-MB-435 melanoma 96.4% | SW-620 colon 96.8% | MCF7 breast 92.1% | HCT-116 colon 98.4% | HCC-2998 colon 109% | KM12 colon 103%

Nc1c(C(=O)Nc2cccc3c2OCCO3)sc2nc3c(cc12)C(=O)CCC3
active: MDA-MB-435 melanoma -60.4%
inactive: SR leukemia 36.3% | RPMI-8226 leukemia 33.7% | OVCAR-8 ovarian 51.8% | OVCAR-5 ovarian 36.1% | OVCAR-4 ovarian 71% | SK-OV-3 ovarian 70.5% | IGROV1 ovarian 48% | OVCAR-3 ovarian 16.2% | HS 578T breast 29.5% | NCI/ADR-RES ovarian 14.1% | T-47D breast 36.5% | SW-620 colon 25.2% | MCF7 breast 18.6% | HCT-116 colon 33.8% | HCC-2998 colon 46.6% | KM12 colon 23.4%
